Assay outcomes as filed in PubChem BioAssay.
NTR1 agonist: agonists of human NTR1, primary screen, imaging, U2OS cells, beta-arrestin-GFP, high content | NTR1-U2OS beta-arrestin-GFP spot imaging, agonist mode | activation, % at 20 µM | 0.17% of 330,000 active | AID 493036, 2011;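 active means activation at or above 40% of the spot to cytoplasm intensity ratio, with at least 20 cells analyzed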
TMEM16A act: TMEM16A chloride channel activators or potentiators, primary screen, cell-based, HTS; B-score at 10 µM; AID 623877, 2012; HEK293 TMEM16A/YFP-H148Q/I152L, iodide quench fluorescence; hits give low values; 0.3% of 340,000 active; Anoctamin-1 (Mus musculus), Q8BHY3;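 active means fluorescence-ratio B-score plate-corrected deviation score at least 3 library SD below zero, with starting fluorescence score within 5 deviations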;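 further: channel opened by trigger with iodide after compound preincubation; score built on the fluorescence ratio of max minus min over baseline; more negative score means more quench and so TMEM16A activation or potentiation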
Target sequence (Q8BHY3 whole entry, looked up): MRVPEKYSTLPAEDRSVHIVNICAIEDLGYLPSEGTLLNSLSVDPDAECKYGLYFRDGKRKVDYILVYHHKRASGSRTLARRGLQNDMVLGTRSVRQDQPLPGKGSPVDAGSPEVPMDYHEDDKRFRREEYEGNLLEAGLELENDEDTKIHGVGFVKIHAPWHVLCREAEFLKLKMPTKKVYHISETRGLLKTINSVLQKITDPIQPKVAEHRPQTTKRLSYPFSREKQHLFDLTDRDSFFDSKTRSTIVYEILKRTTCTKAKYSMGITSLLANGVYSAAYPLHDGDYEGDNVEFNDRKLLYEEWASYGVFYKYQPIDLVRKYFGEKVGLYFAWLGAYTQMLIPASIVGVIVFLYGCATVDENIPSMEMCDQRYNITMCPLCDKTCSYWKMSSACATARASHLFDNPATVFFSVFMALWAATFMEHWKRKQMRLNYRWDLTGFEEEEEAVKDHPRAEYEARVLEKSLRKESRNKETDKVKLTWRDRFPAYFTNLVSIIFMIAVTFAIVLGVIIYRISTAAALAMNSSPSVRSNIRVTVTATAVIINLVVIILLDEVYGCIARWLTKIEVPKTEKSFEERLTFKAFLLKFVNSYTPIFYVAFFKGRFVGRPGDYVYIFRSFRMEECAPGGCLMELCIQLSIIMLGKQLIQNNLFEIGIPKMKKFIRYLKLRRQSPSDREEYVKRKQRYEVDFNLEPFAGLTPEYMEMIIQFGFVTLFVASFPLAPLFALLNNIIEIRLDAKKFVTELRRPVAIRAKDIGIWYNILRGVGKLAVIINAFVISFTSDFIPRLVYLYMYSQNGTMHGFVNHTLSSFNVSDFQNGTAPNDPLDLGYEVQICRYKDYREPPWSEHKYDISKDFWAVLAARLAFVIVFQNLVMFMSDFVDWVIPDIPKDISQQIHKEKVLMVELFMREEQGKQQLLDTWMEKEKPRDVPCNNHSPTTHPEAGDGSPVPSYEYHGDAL
MEKK3 PB1 HTS: modulators of MEKK3-MEK5 PB1 binding, primary screen, biochemical, wildtype MEKK3, multiplex bead flow cytometry, Alexa488-MEK5; bead-based flow cytometry, Alexa488-MEK5 binding to MEKK3; actives lie on both sides; 0 = blocked by unlabeled MEK5, 100 = vehicle; binding response (% of control), % at 10 µM; 1.4% of 290,000 active; AID 1529, 2009;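 active means binding response more than 3 SD above or below the average of its plate-row segment, actives on both sides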;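 further: Alexa488 bead fluorescence after subtracting the streptavidin-only scavenger bead signal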
MEKK2 mut-MEK5: MEK5 binding signal on mutant MEKK2 PB1, primary screen, biochemical, multiplex bead flow cytometry, Alexa488-MEK5. Alexa488-MEK5 binding to MEKK2 mutant. percent response, % at 10 µM. 0.35% of 290,000 active; in the data active means percent response above about 24%, passing the limit was not always enough
ANO1 block: TMEM16A chloride channel inhibitors, primary screen, cell-based, HTS; Anoctamin-1 (Mus musculus), Q8BHY3; HEK293 TMEM16A/YFP iodide influx fluorescence, ionomycin; normalized B-score (activity score, 25-100; higher = stronger inhibition) at 10 µM; 1.2% of 310,000 active; AID 588511, 2011;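 active means ratio plate-corrected score three or more library SD toward inhibition, starting fluorescence score within five deviations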;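 further: score derived from kinetic fluorescence span divided by baseline fluorescence per well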
MEKK2 WT-MEK5: modulators of MEK5 binding to wildtype MEKK2, primary screen, biochemical, multiplex bead flow cytometry, Alexa488-MEK5; 1.1% of 290,000 active; binding response (% of control), % at 10 µM; Alexa488-MEK5 binding to MEKK2 WT; actives lie on both sides; in the data active means binding response below about 67% or above about 130%
TMEM16A reconf: TMEM16A chloride channel inhibitors, confirmation, cell-based, re-confirmation | shares compounds with ANO1 block | HEK293 TMEM16A/YFP-H148Q, iodide quench fluorescence; ionomycin added to raise cell calcium | inhibition, % at 10 µM | 39% of 2,300 active;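 active means mean duplicate percent inhibition, scaled so buffer wells are 0 and the reference blocker 100, over three buffer SD above buffer mean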
TMEM16A Ca cntr: calcium mobilization in TMEM16A/YFP HEK293 cells, confirmation, counter-screen for TMEM16A inhibitor project; shares compounds with ANO1 block; Fluo4 calcium mobilization; AID 652231, 2013; calcium response (% of ionomycin), % at 10 µM; 2% of 2,300 active;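 active means duplicate-averaged calcium signal over 20% of the ionomycin maximum, relative to buffer baseline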;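 further: each well's signal is peak minus trough fluorescence divided by its pre-addition baseline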
YFP-HEK293 quench: iodide YFP quench changes in parental YFP-HEK293, counter-screen for TMEM16A inhibitor project, cell-based | shares compounds with ANO1 block | ionomycin | YFP ratio F(max-min)/F0 at 10 µM | 2,300 tested, under 10 active | AID 652233, 2013;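 active means yellow fluorescent protein signal ratio exceeding the buffer control mean by over 5 SD of those controls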;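 further: ratio is mean of duplicate wells from kinetic YFP trace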
ClC-1 inh: ClC-1 chloride channel inhibition, selectivity assay for TMEM16A inhibitor project, cell-based, voltage-dependent ClC-1; shares compounds with ANO1 block; CHO ClC-1-YFP, iodide influx fluorescence quench; iodide control reads 0, buffer control 100; ratio percent, % at 10 µM; 2,300 tested, under 10 active; AID 652236, 2013;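 active means duplicate-mean ratio percent above the mean of iodide-only control wells, which defines zero, plus 5 of their SD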;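 further: higher percent means stronger block of ClC-1 iodide influx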
Large screens that a line does not name were inactive (follow-up assays come after a bar, where shown). Sampled rows, rich in hits. Any-hit rate of the full collection: about 3.4%.

CCC(C)[C@H](NC(=O)[C@@H]1CSC2c3ccccc3C(=O)N21)C(=O)NCc1ccncc1 (stereo partly specified)	none
CCOC(=O)N1CCC(Nc2nc3ccccc3nc2NS(=O)(=O)c2ccc(Cl)cc2)CC1	none | TMEM16A reconf 31.5% | TMEM16A Ca cntr inactive | YFP-HEK293 quench inactive | ClC-1 inh inactive
O=C(CC1Sc2ccccc2NC1=O)OCc1cc(=O)oc2cc(O)ccc12 (stereo unspecified)	ANO1 block 25 | TMEM16A reconf 32% | TMEM16A Ca cntr inactive | YFP-HEK293 quench inactive | ClC-1 inh inactive
COc1cccc(N/C=C(\C#N)c2ccc(OCCCF)cc2)c1	ANO1 block 100 | TMEM16A reconf inactive | TMEM16A Ca cntr inactive | YFP-HEK293 quench inactive | ClC-1 inh inactive
Cc1ccc(C(=O)CSc2nc3ccccc3c(=O)[nH]2)cc1	ANO1 block 100 | TMEM16A reconf inactive | TMEM16A Ca cntr inactive | YFP-HEK293 quench inactive | ClC-1 inh inactive
CCC(=O)N/N=C/c1ccc(-c2ccc([N+](=O)[O-])cc2)o1	none
O=C(N/N=C/c1cn(-c2ccccc2)nc1-c1cccnc1)c1cccnc1	none
O=C(Cc1ccccc1)Nc1cc(C(=O)c2ccccc2)ccc1N1CCOCC1	ANO1 block 100 | TMEM16A reconf inactive | TMEM16A Ca cntr inactive | YFP-HEK293 quench inactive | ClC-1 inh inactive
O=C(CCl)NCc1c(Cl)cccc1-n1cccc1	ANO1 block 25 | TMEM16A reconf inactive | TMEM16A Ca cntr inactive | YFP-HEK293 quench inactive | ClC-1 inh inactive
CC(OC(=O)c1cc(Br)ccc1O)C(=O)Nc1ccc(S(=O)(=O)N2CCCC2)cc1 (stereo unspecified)	ANO1 block 100 (no result: MEKK3 PB1 HTS, MEKK2 mut-MEK5, MEKK2 WT-MEK5) | TMEM16A reconf 62% | TMEM16A Ca cntr inactive | YFP-HEK293 quench inactive | ClC-1 inh inactive
CCOC(=O)C(=O)Nc1ccccc1C(=O)OC	none
Cc1ccc(N2C(=O)C3C(C2=O)C2C=CC3C23CC3)c([N+](=O)[O-])c1 (stereo unspecified)	none
CC(C)OC(=O)c1c(NS(=O)(=O)c2ccccc2)sc2c1CCCC2	ANO1 block 100 | TMEM16A reconf 72% | TMEM16A Ca cntr inactive | YFP-HEK293 quench inactive | ClC-1 inh inactive
CCOC(=O)C1=C(N)Oc2cc(O)ccc2C1c1cccnc1 (stereo unspecified)	ANO1 block 100 | TMEM16A reconf 30% | TMEM16A Ca cntr inactive | YFP-HEK293 quench inactive | ClC-1 inh inactive
CCOc1ccc(NC(=O)c2ccc3c(c2)OCCO3)cc1S(=O)(=O)N(CC)CC	none (no result: MEKK3 PB1 HTS, MEKK2 mut-MEK5, ANO1 block, MEKK2 WT-MEK5)
COc1ccc(CN(CC(O)COc2cccc3[nH]cc(C)c23)C(C)(C)C)cc1 (stereo unspecified)	none
CC(=O)c1sc(NC(=O)C2(F)C(F)(F)C(F)(F)C(F)(F)C(F)(F)C2(F)F)nc1C	ANO1 block 100 | TMEM16A reconf 43% | TMEM16A Ca cntr inactive | YFP-HEK293 quench inactive | ClC-1 inh inactive
